Source: PubChem BioAssay AID1159580 (chemical genetic matrix, 2015)
Values joined by “and” are separate entries in the source; they are usually repeats but may differ in a detail not shown here. Identical values can stand only once. The whole screen tested about 5,500 compounds, of which about 2,000 (36%) were called active. Inconclusive results (about 18%) are left out. Rule as the data show it: active = normalized growth mostly below about 0.91 (no sharp cut-off); inconclusive = no clear call, values can overlap the other calls; inactive = mostly above about 0.92. The list shows a part of the results.

Experiment: chemical genetic growth profiling, strain panel (AID 1159580);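 also: tested at 20 µM; growth read once vehicle control cultures reached saturation at 30 °C; 1 = growth at the plate median or of vehicle wells; lower values mean less growth of the strain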
Details: S. cerevisiae deletion strains, growth OD

Measured: normalized growth

COc1ccc(NS(=O)(=O)c2ccc(N)cc2)nn1
inactive: locus YAL013W, strain DEP1, stronger effect = lower value 1.01 | locus YAL021C, strain ccr4, stronger effect = lower value 0.989 | locus YAL026C, strain drs2, stronger effect = lower value 1 | locus YAL030W, strain snc1, stronger effect = lower value 0.996 | locus YBL061C, strain skt5, stronger effect = lower value 0.992 | locus YBR009C, strain hhf1, stronger effect = lower value 0.978 | locus YBR021W, strain FUR4, stronger effect = lower value 1.02 | locus YBR023C, strain chs3, stronger effect = lower value 1.01 | locus YBR171W, strain sec66, stronger effect = lower value 0.999 | locus YBR229C, strain ROT2, stronger effect = lower value 1.02 | locus YBR231C, strain swc5, stronger effect = lower value 1 | locus YBR279W, strain paf1, stronger effect = lower value 1 | locus YCL011C, strain gbp2, stronger effect = lower value 1.01 | locus YCL016C, strain dcc1, stronger effect = lower value 0.996 | locus YCL029C, strain bik1, stronger effect = lower value 0.996 | locus YCL069W, strain vba3, stronger effect = lower value 0.992 | locus YCR088W, strain abp1, stronger effect = lower value 1 | locus YDL005C, strain med2, stronger effect = lower value 0.998 | locus YDL035C, strain GPR1, stronger effect = lower value 1.02 | locus YDL040C, strain nat1, stronger effect = lower value 1 | locus YDL074C, strain BRE1, stronger effect = lower value 1.04 | locus YDL101C, strain DUN1, stronger effect = lower value 1.03 | locus YDL134C, strain PPH21, stronger effect = lower value 1.01 | locus YDL185W, strain tfp1, stronger effect = lower value 0.996 | locus YDL192W, strain arf1, stronger effect = lower value 0.99 | locus YDR001C, strain nth1, stronger effect = lower value 1.01 | locus YDR069C, strain doa4, stronger effect = lower value 1 | locus YDR101C, strain arx1, stronger effect = lower value 1 | locus YDR137W, strain rgp1, stronger effect = lower value 1 | locus YDR150W, strain NUM1, stronger effect = lower value 1.02 | locus YDR159W, strain sac3, stronger effect = lower value 0.907 | locus YDR162C, strain NBP2, stronger effect = lower value 1.01 | locus YDR195W, strain ref2 1 | locus YDR297W, strain sur2, stronger effect = lower value 0.989 | locus YDR318W, strain mcm21, stronger effect = lower value 0.988 | locus YDR334W, strain swr1, stronger effect = lower value 1.01 | locus YDR335W, strain msn5, stronger effect = lower value 1 | locus YDR388W, stronger effect = lower value 0.993 | locus YDR392W, strain spt3, stronger effect = lower value 0.881 | locus YDR502C, strain sam2, stronger effect = lower value 0.983 | locus YEL003W, strain gim4, stronger effect = lower value 1.02 | locus YEL037C, strain rad23, stronger effect = lower value 0.995 | locus YEL061C, strain CIN8 (second series), stronger effect = lower value 1.01 | locus YEL061C, strain CIN8, stronger effect = lower value 1.02 | locus YER015W, strain faa2, stronger effect = lower value 1.01 | locus YER016W, strain bim1, stronger effect = lower value 0.988 | locus YER110C, stronger effect = lower value 0.992 | locus YER111C, strain swi4, stronger effect = lower value 0.995 | locus YER155C, strain BEM2 (second series), stronger effect = lower value 0.962 | locus YER155C, strain BEM2, stronger effect = lower value 1 | locus YER167W, strain BCK2, stronger effect = lower value 1.01 | locus YFR010W, strain ubp6, stronger effect = lower value 1 | locus YGL078C, strain dbp3, stronger effect = lower value 0.986 | locus YGL086W, strain mad1, stronger effect = lower value 0.995 | locus YGL167C, strain pmr1, stronger effect = lower value 0.999 | locus YGL173C, strain kem1, stronger effect = lower value 1 | locus YGL227W, strain vid30, stronger effect = lower value 1 | locus YGL240W, strain doc1, stronger effect = lower value 0.987 | locus YGL248W, strain PDE1, stronger effect = lower value 1.03 | locus YGL253W, strain hxk2, stronger effect = lower value 1.01 | locus YGR135W, strain pre9, stronger effect = lower value 0.982 | locus YGR252W, strain gcn5, stronger effect = lower value 0.953 | locus YHR013C, strain ard1, stronger effect = lower value 0.987 | locus YHR027C, strain rpn1, stronger effect = lower value 0.999 | locus YHR030C, strain SLT2, stronger effect = lower value 1.02 and 0.989 | locus YHR079C, strain IRE1 (second series), stronger effect = lower value 0.998 | locus YHR079C, strain IRE1, stronger effect = lower value 0.995 | locus YHR094C, strain hxt1, stronger effect = lower value 0.984 | locus YHR129C, strain ARP1, stronger effect = lower value 1.01 | locus YHR142W, strain chs7, stronger effect = lower value 1 | locus YHR200W, strain rpn10, stronger effect = lower value 0.999 | locus YIL066C, strain RNR3, stronger effect = lower value 1.03 | locus YIL073C, strain SPO22, stronger effect = lower value 0.965 | locus YIL125W, strain kgd1, stronger effect = lower value 0.996 | locus YIR030C, strain dcg1, stronger effect = lower value 0.99 | locus YJL092W, strain hpr5, stronger effect = lower value 1 | locus YJL095W, strain BCK1 (second series), stronger effect = lower value 1 | locus YJL095W, strain BCK1, stronger effect = lower value 1.05 and 1.01 | locus YJL115W, strain asf1, stronger effect = lower value 0.996 | locus YJL129C, strain trk1, stronger effect = lower value 1 | locus YJL134W, strain LCB3, stronger effect = lower value 1.01 | locus YJL154C, strain vps35, stronger effect = lower value 0.997 | locus YJL164C, strain tpk1, stronger effect = lower value 0.985 | locus YJL166W, strain qcr8, stronger effect = lower value 1.02 | locus YJL168C, strain set2, stronger effect = lower value 0.996 | locus YJL187C, strain SWE1 (second series), stronger effect = lower value 1.03 | locus YJR043C, strain POL32, stronger effect = lower value 1.01 | locus YJR066W, strain TOR1, stronger effect = lower value 0.934
